{"source": "PubChem BioAssay (NCATS)", "note": "Records with an inconclusive call do not appear. The source made the active and inactive calls. The call rests on the fitted dose curve; in most records, active means well fitted cell-killing curve with a large enough effect; inconclusive means small, poorly fitted or top-dose-only effect, or effect the other way; inactive means no such curve, though single readings can be large or run the other way. On the % scale 0 is the no-effect control and ±100 the full control effect; potency means the concentration at half of the fitted maximal effect."}
{"assay": "qHTS of pediatric cancer cell lines to identify multiple opportunities for drug repurposing: Confirmatory screen for OHS-50 cells (AID 1347128);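 further: compound exposure lasted 48 h at 37 degrees C; nearly all actives have a fitted effect of over 55% in size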", "settings": "OHS-50 osteosarcoma cells viability; series mostly up to 45.9 µM; activity change, negative = cytotoxic: at the top concentration", "from_the_text": "Drug repurposing or repositioning has been offered as a strategy for drug development in oncology programs. This approach has special potential for childhood cancers and other rare or orphan diseases, where the expected return on new drug development has been a disincentive to pharmaceuticals.\nIn this project we exploit the poly-pharmacology of drugs to discover new indications via phenotypic screening of a panel of 19 well-characterized cell lines derived from solid tumors seen in children and adolescents. The goal is to identify approved drugs with previously unrecognized anticancer properties that has the potential to reveal new mechanisms and biological processes involved in carcinogenesis or drug resistance. We employed a titration-based paradigm (quantitative high-throughput screening or qHTS), where all compounds were tested at multiple concentrations for their effect on cell viability. Concentration-response curves (CRCs) were derived directly from the primary screen, and both potency and efficacy values were used to identify compounds with robust bioactivity profiles. We screened the NIH Chemical Genomics Center (NCGC) Pharmaceutical Collection (NPC) and Mechanism Interrogation Plate (MIPE) small molecule collections of approved and investigational compounds against these cell lines; and measured metabolically active cells after 48 hours of compound treatment as a proxy for cell viability.\nAssay Submitter: Nathalia J. Martinez, National Center for Advancing Translational Sciences, National Institutes of Health, Rockville, MD, USA; email: natalia.martinez@nih.gov\n[1] Shen, M et al. Quantitative high-throughput phenotypic screening of pediatric cancer cell lines identifies multiple opportunities for drug repurposing. Oncotarget 2017 Dec 19;9(4):4758-4772. PMID 29435139.\nThe cells were obtained from University of North Carolina (UNC), Pediatric Preclinical Testing Program (PPT), and Coriell Institute (CI).\nqHTS cell viability assay:\nCells were assayed in growth media at a density of 500-1,000 cells/well. Five microliters of cells were dispensed into 1,536-well, white, solid-bottom, TC-treated plates (Greiner Bio One) using a multidrop dispenser and incubated at 37 degrees C, 5% CO2, under a humidified atmosphere for 5 hours. Twenty-three nanoliters of compounds and controls (neutral control DMSO or positive control bortezomib at final concentration of 2.3 µM) were subsequently transferred by Kalypsys pintool. For primary screens, the MIPE collection was tested at 11-point dilutions (final concentrations range from 0.78 nM to 46 µM) and the NPC collection at 8-point dilutions (final concentrations range from 0.59 nM to 46 µM). Compounds tested in follow-up screens were assayed at 11-point dilutions. Cells were incubated for 48 hours, followed by addition of 3 µL of CellTiter-Glo (Promega). After a 15 min incubation at room temperature, samples were analyzed for luminescence intensity using a ViewLux High-throughput CCD imager equipped with clear filters."}
{"smiles": "Nc1c2ccccc2nc2ccccc12", "Potency": "3.69 µM (active)"}
{"smiles": "CC(=O)OCC(=O)[C@@]1(O)[C@H](OC(C)=O)C[C@H]2[C@@H]3CCC4=CC(=O)C=C[C@]4(C)[C@@]3(F)[C@@H](O)C[C@@]21C", "activity change, negative = cytotoxic": "2.55% (inactive)"}
{"smiles": "CC[C@@]1(O)C(=O)OCc2c1cc1n(c2=O)Cc2c-1nc1ccccc1c2/C=N/OC(C)(C)C", "Potency": "0.0369 µM (active)"}
{"smiles": "CC(C)(C)CC(=O)OCC(=O)[C@@]1(O)CC[C@H]2[C@@H]3CCC4=CC(=O)C=C[C@]4(C)[C@H]3[C@@H](O)C[C@@]21C", "activity change, negative = cytotoxic": "-15.1% (inactive)"}
{"smiles": "CCCCC(CC)CNC(=O)CC(C)OC(=O)CCC(=O)O", "note": "(stereo not drawn)", "activity change, negative = cytotoxic": "-11.6% (inactive)"}
{"smiles": "CCC1(c2cnc[nH]2)Cc2ccccc2C1", "activity change, negative = cytotoxic": "-2.31% (inactive)"}
{"smiles": "Cc1cc(OCCOCC[N+](C)(C)Cc2ccccc2)ccc1C(C)(C)CC(C)(C)C", "Potency": "14.7 µM (active)"}
{"smiles": "CC(=O)[C@@]1(O)CC[C@H]2[C@@H]3C[C@H](C)C4=CC(=O)CC[C@]4(C)[C@H]3CC[C@@]21C", "activity change, negative = cytotoxic": "-19.6% (inactive)"}
{"smiles": "CO[C@@H]1[C@@H](OC)[C@H](C)[C@@](O)(CC(=O)O)O[C@H]1[C@H](C)[C@H]1O[C@@]2(CC[C@@](C)([C@H]3CC[C@@](C)([C@@H]4O[C@@H]([C@H]5O[C@](C)(O)[C@H](C)C[C@@H]5C)C[C@@H]4OC4C[C@H](OC)[C@@H](OC)[C@H](C)O4)O3)O2)C[C@H](O)[C@H]1C", "note": "(stereo partly drawn)", "Potency": "0.657 µM (active)"}
{"smiles": "COc1cc(/C=C/C(N)=O)cc(OC)c1OC", "activity change, negative = cytotoxic": "-14.4% (inactive)"}
{"smiles": "Nc1ccc2cc3ccc(N)cc3nc2c1", "Potency": "20.8 µM (active)"}
{"smiles": "CC(=O)O[C@@H]1C(=O)O[C@@H]2[C@H]1OC(=O)[C@@H]2OC(C)=O", "activity change, negative = cytotoxic": "2.81% (inactive)"}
{"smiles": "CCOC(=O)O[C@]1(C(=O)OCCl)CC[C@H]2[C@@H]3CCC4=CC(=O)C=C[C@]4(C)[C@H]3[C@@H](O)C[C@@]21C", "activity change, negative = cytotoxic": "7.11% (inactive)"}
{"smiles": "Cc1nc(N)nc(N)c1-c1ccc(Cl)c(Cl)c1", "Potency": "1.31 µM (active)"}
{"smiles": "CCC(=O)O[C@]1(C(=O)COC)[C@@H](C)C[C@H]2[C@@H]3CCC4=CC(=O)C=C[C@]4(C)C3(F)[C@@H](O)C[C@@]21C", "note": "(stereo partly drawn)", "activity change, negative = cytotoxic": "2.76% (inactive)"}
{"smiles": "CC(=O)OCC(=O)[C@@]1(O)CCC2C3CCC4=CC(=O)CC[C@]4(C)C3[C@@H](O)C[C@@]21C", "note": "(stereo partly drawn)", "activity change, negative = cytotoxic": "-15.5% (inactive)"}
{"smiles": "CCCC(=O)O[C@]1(C(=O)COC(=O)CC)CC[C@H]2[C@@H]3CCC4=CC(=O)CC[C@]4(C)[C@H]3[C@@H](O)C[C@@]21C", "activity change, negative = cytotoxic": "0.215% (inactive)"}
{"smiles": "CCCC(=O)O[C@]1(C(=O)CCl)[C@@H](C)C[C@H]2[C@@H]3CCC4=CC(=O)C=C[C@]4(C)[C@@]3(F)C(=O)C[C@@]21C", "activity change, negative = cytotoxic": "-24.2% (inactive)"}
{"smiles": "C[C@H]1C[C@@H]2[C@H]([C@@H](O)C[C@@]3(C)[C@H]2CC[C@]3(O)C(=O)CO)[C@@]2(C)C=CC(=O)C=C12", "activity change, negative = cytotoxic": "-25.9% (inactive)"}
{"smiles": "C[C@]12CCC(=O)C=C1CC[C@@H]1[C@@H]2[C@@H](O)C[C@@]2(C)[C@H]1CC[C@]2(O)C(=O)COC(=O)CCC(=O)O", "activity change, negative = cytotoxic": "-0.116% (inactive)"}
{"smiles": "CCN(CC)CC(=O)OCC(=O)[C@@]1(O)CC[C@H]2[C@@H]3CCC4=CC(=O)CC[C@]4(C)[C@H]3[C@@H](O)C[C@@]21C", "activity change, negative = cytotoxic": "4.78% (inactive)"}
{"smiles": "CCCCC(=O)OCC(=O)[C@H]1[C@H](C)C[C@H]2[C@@H]3C[C@H](F)C4=CC(=O)C=C[C@]4(C)[C@@]3(F)[C@@H](O)C[C@@]21C", "Potency": "20.8 µM (active)"}
{"smiles": "N=C(N)c1ccc(OCCCOc2ccc(C(=N)N)cc2)cc1", "activity change, negative = cytotoxic": "6.72% (inactive)"}
